# Data published in PubChem BioAssay (Tox21).
# Several values for one entry are separate records, joined by “and”; a condition that tells them apart may be missing. Identical values can stand only once. Results filed as inconclusive are left out. Values without a mark were called inactive. Activity calls are given as the source filed them. Calls come from the whole dose curve.
# Assay: Nuclear factor erythroid 2-related factor 2/antioxidant responsive element (Nrf2/ARE) small molecule agonists: luciferase reporter gene qHTS assay in human keratinocytes (AID 1919969); note: nearly all actives have a fitted effect of over 35% in size
# Conditions: KeratinoSens HaCaT ARE-luciferase, luminescence, 24 h; series mostly up to 92.4 µM; activity, positive = activation: at the top concentration
# % is set by controls: 0 for no effect and ±100 for the full control effect; potency is the fitted concentration of half-maximal effect.
Structure (SMILES),Potency,"activity, positive = activation"
S=C=NCCc1ccccc1,43.4 µM (active),
Clc1cc(Cl)c(-c2cc(Cl)c(Cl)cc2Cl)cc1Cl,,-2.35% [at 42.5 µM]
CC1=C2C[C@H]3[C@@H](CC=C4C[C@@H](O)CC[C@@]43C)[C@@H]2CC[C@]12O[C@@H]1C[C@H](C)CN[C@H]1[C@H]2C,,-15.9% [at 42.5 µM]
Cc1nc2ccccc2c(=O)n1-c1ccccc1Cl,,-7.17%
ClC1=C(Cl)[C@]2(Cl)[C@H]3[C@H]([C@@H]4C=C[C@H]3C4)[C@@]1(Cl)C2(Cl)Cl,inactive,
CC(C)[C@@H](C(=O)O[C@@H](C#N)c1cccc(Oc2ccccc2)c1)c1ccc(Cl)cc1,,17.9%
O=C(Cl)c1ccc(Cl)cc1,,-7.46%
CCCCOCN(C(=O)CCl)c1c(CC)cccc1CC,24.3 µM (active),
Nc1ccc([N+](=O)[O-])cc1Cl,,-6.11%
CCCCP(CCCC)CCCC,,-10.6%
CC(C)c1c(CN(C)C(C)Cc2ccccc2)n(C)n(-c2ccccc2)c1=O (stereo unspecified),,0.718% [at 42.5 µM]
C[C@]12C/C(=C/O)C(=O)C[C@@H]1CC[C@@H]1[C@@H]2CC[C@@]2(C)[C@H]1CC[C@]2(C)O,27.6 µM (active) and 6.68 µM (active),
ClC1=C(Cl)[C@]2(Cl)[C@H]3[C@H]([C@H]4C=C[C@H]3C4)[C@@]1(Cl)C2(Cl)Cl,19.3 µM (active),
COC(=O)C(c1ccccc1)C1CCCCN1 (stereo unspecified),,0.399%
CN1C(=O)[C@@H](NC(=O)c2cc3ccccc3[nH]2)N=C(c2ccccc2)c2ccccc21,,22.7% [at 42.5 µM]
CCO[C@H]1O[C@@H]2OC3(C)CC[C@H]4[C@H](C)CC[C@@H]([C@H]1C)[C@@]24OO3,,4.7% [at 42.5 µM]
